Screens as filed in PubChem BioAssay.
BH1578 lux ind: inducers of Vibrio cholerae quorum light production without autoinducers | AID 588436 | 350,000 tested, 0.16% active | activation, % at 18.7 µM | V. cholerae BH1578 lux reporter, luminescence, 6 h; in the data active = activation mostly above about 9.7%, no sharp cut-off
FBA Mtb inh: Mtb fructose-bisphosphate aldolase inhibition; purified M. tuberculosis FBA, fluorescence read-out; inhibition, % at 1 µM; 360,000 tested, 2.3% active; P9WQA3; in the data active = inhibition above about 27%;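 also: 0% = vehicle and 100% = reference inhibitor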
Target sequence (P9WQA3 whole entry, looked up): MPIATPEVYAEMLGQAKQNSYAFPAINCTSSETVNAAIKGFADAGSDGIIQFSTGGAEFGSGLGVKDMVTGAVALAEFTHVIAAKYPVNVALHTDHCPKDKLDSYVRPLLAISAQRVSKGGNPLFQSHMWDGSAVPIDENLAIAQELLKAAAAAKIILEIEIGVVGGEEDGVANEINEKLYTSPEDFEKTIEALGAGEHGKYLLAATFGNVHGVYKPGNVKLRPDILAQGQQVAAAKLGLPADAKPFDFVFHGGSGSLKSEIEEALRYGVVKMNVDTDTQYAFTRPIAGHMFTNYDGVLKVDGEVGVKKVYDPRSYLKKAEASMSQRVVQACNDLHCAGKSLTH
GDH-TPI inh: counter-screen for M. tuberculosis FBA inhibitors: GDH-TPI coupled enzymes; GDH-TPI coupled enzyme counterscreen, NADH absorbance; 360,000 tested, 1.2% active; inhibition, % at 4.8 µM; AID 588335; in the data active = inhibition above about 30%;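 also: 0% = DMSO wells and 100% = wells lacking the enzyme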
PrPC surface inh: reduces human prion protein on the cell surface; P04156; cell surface PrPC, TR-FRET read-out; inhibition, % at 13.8 µM; 370,000 tested, 0.43% active; in the data active = inhibition above about 24%; also: 0% = median of the test wells and 100% = reference compound wells
3CLpro inhibitor: SARS-CoV 3CLpro protease inhibition; P0C6X7; recombinant SARS-CoV 3CLpro, quenched FRET peptide cleavage; inhibition, % at 6 µM; 290,000 tested, 0.14% active; AID 1706; in the data active = inhibition above about 12%
The depositor's hits bear a star. Hits are enriched below; roughly 3.9% of the tested compounds scored in any of these assays.

For COC(=O)c1ccc(NC(=O)CCS(=O)(=O)c2ccc3c(c2)NC(=O)C(C)S3)cc1 (stereo not drawn) the results were BH1578 lux ind 2.6, FBA Mtb inh -4.3, GDH-TPI inh -3.0, PrPC surface inh -4.8 and 3CLpro inhibitor -2.2.
CCOC(=O)c1ccccc1OCc1cc(/C=N/NC(=O)c2ccncc2)ccc1OC was read as BH1578 lux ind -0.9, FBA Mtb inh 2.9, GDH-TPI inh 37.9*, PrPC surface inh 4.7 and 3CLpro inhibitor -0.9.
Screening COc1ccccc1NC=C1C(=O)OC2(CCCCC2)OC1=O returned BH1578 lux ind -0.6, FBA Mtb inh -1.3, GDH-TPI inh 33.0*, PrPC surface inh -1.2 and 3CLpro inhibitor 2.3.
`COC(=O)[C@]12C[C@H](CC(=O)NCCCN3CCCC3=O)C(=O)N(Cc3ccc(Cl)cc3Cl)C1=C[C@H](C(C)C)O[C@@H]2C1CC1` gave PrPC surface inh -11.9.
For COc1ccc(NC(=O)Cn2c3ccc(OC)cc3c3nc4n(c(=O)c32)CCS4)cc1 the results were BH1578 lux ind -2.0, FBA Mtb inh 6.3, GDH-TPI inh 7.0, PrPC surface inh 1.4 and 3CLpro inhibitor 3.8.
For C/C(=N\Nc1c([N+](=O)[O-])c(C)nn1C)c1ccc(F)cc1F the results were BH1578 lux ind -0.3, FBA Mtb inh -0.1, GDH-TPI inh 32.9*, PrPC surface inh 0.5 and 3CLpro inhibitor 5.7.
Cc1noc(C)c1C(=O)Nc1nc2ccc(S(C)(=O)=O)cc2s1 was read as BH1578 lux ind -0.7, FBA Mtb inh 0.6, GDH-TPI inh 53.6*, PrPC surface inh -0.6 and 3CLpro inhibitor 3.7.
Screening CCCn1c(N)c(N(CCOC)C(=O)Cc2ccc(S(=O)(=O)N3CCOCC3)s2)c(=O)[nH]c1=O returned BH1578 lux ind -5.9, FBA Mtb inh 3.0, GDH-TPI inh -7.9 and PrPC surface inh -0.8.
C/C(=N\N=C(N)N)c1cc(Cl)ccc1Cl was read as BH1578 lux ind -0.3, FBA Mtb inh -1.9, GDH-TPI inh -8.6, PrPC surface inh 4.1 and 3CLpro inhibitor -2.9.
O=C(Nc1nc2ncccn2c1-c1ccc(F)cc1)c1ccccc1 was read as PrPC surface inh -4.5.
For COc1ccc(NC(=O)CSc2nc3sc4c(c3c(=O)n2-c2ccc(OC)cc2)CCN(C)C4)cc1 the results were BH1578 lux ind -0.1, FBA Mtb inh 1.8, GDH-TPI inh 35.3*, PrPC surface inh -2.6 and 3CLpro inhibitor -3.3.
`C[C@@H](NC(=O)/C(C#N)=C/c1ccc(O)c(O)c1)c1ccccc1` gave BH1578 lux ind -2.8, FBA Mtb inh -13.7, GDH-TPI inh 5.7 and PrPC surface inh -5.0.
`O=c1cc(NCc2ccco2)c2ccccc2o1` gave BH1578 lux ind 25.8*, FBA Mtb inh 2.9, GDH-TPI inh -9.5, PrPC surface inh -6.5 and 3CLpro inhibitor -8.4.
`Nc1nc2ncccn2c1-c1ccc(C(F)(F)F)cc1` gave PrPC surface inh 0.1.
Screening CN(C(=O)NC(=O)C1=C(N2CCOCC2)/C(=C/c2ccccc2)CC1)S(C)(=O)=O returned BH1578 lux ind -0.4, FBA Mtb inh 113.9*, GDH-TPI inh 29.4, PrPC surface inh 1.0 and 3CLpro inhibitor -3.9.
`CCOC(=O)/C(C#N)=C/c1c(N2CCN(c3ccc(OC)cc3)CC2)nc2c(C)cccn2c1=O` gave BH1578 lux ind -1.1, FBA Mtb inh 0.0, GDH-TPI inh 9.0, PrPC surface inh -3.4 and 3CLpro inhibitor -0.9.
For CN(Cc1ccc(C(C)(C)C)cc1)C(=O)C1CCN(C(=O)Nc2ccccc2)CC1 the results were BH1578 lux ind -0.3, FBA Mtb inh 0.2, GDH-TPI inh -13.8 and PrPC surface inh 0.0.
For CCC(CC)C(=O)N1N=C(c2ccc(NS(C)(=O)=O)cc2)CC1c1ccc(C)cc1 (stereo not drawn) the results were BH1578 lux ind -0.4, FBA Mtb inh active, GDH-TPI inh 29.1, PrPC surface inh 8.8 and 3CLpro inhibitor 4.7.
Screening O=S(=O)(c1cccs1)N1CN(Cc2cccs2)c2nc3ccccc3nc21 returned BH1578 lux ind inactive, FBA Mtb inh 103.0*, GDH-TPI inh 16.7, PrPC surface inh 9.7 and 3CLpro inhibitor 0.5.
COc1ccc2c(c1)OC[C@H]1[C@H]2N2C(=O)CN(CCc3c[nH]c4ccccc34)C(=O)[C@@]2(C)[C@H]1c1ccccc1 was read as BH1578 lux ind -0.8, FBA Mtb inh -0.5, GDH-TPI inh 5.0 and PrPC surface inh -0.7.
Screening COC(=O)c1sc(-c2ccc(Cl)cc2)cc1NC(=O)c1ccccc1C(=O)O returned BH1578 lux ind -0.7, FBA Mtb inh 1.8, GDH-TPI inh 31.7*, PrPC surface inh 9.2 and 3CLpro inhibitor 4.8.
`Cc1cc(-c2n[nH]c(=S)o2)c(C)n1-c1ccccc1` gave PrPC surface inh 1.9 and 3CLpro inhibitor -1.6.
For Cc1ccc(C(=O)OCC(=O)NC2CC2)cc1S(=O)(=O)N1CCOCC1 the results were BH1578 lux ind inactive, FBA Mtb inh 3.4, GDH-TPI inh 4.8 and PrPC surface inh 4.7.
For COc1ccc2nc(N3C(=O)CNC3=S)sc2c1 the results were BH1578 lux ind -1.0, FBA Mtb inh 0.7, GDH-TPI inh 64.1*, PrPC surface inh 2.8 and 3CLpro inhibitor 2.2.
Screening Cc1ccc(C(=O)/C=C/Nc2ccccn2)cc1 returned BH1578 lux ind 0.5, FBA Mtb inh -0.3, GDH-TPI inh 33.3*, PrPC surface inh 2.8 and 3CLpro inhibitor -0.9.
Cc1ccc(S(=O)(=O)N(C)C)cc1NC(=O)C(C)OC(=O)/C=C/c1cccs1 (stereo not drawn) was read as BH1578 lux ind -0.4, FBA Mtb inh 0.1, GDH-TPI inh -1.4, PrPC surface inh -8.8 and 3CLpro inhibitor -6.5.
COc1ccccc1N1CCN(C2CCCN(C(=O)CC(F)(F)F)C2)CC1 (stereo not drawn) was read as BH1578 lux ind inactive, FBA Mtb inh -0.3, GDH-TPI inh 10.4, PrPC surface inh -2.4 and 3CLpro inhibitor 2.0.
`O=C1NC(c2ccc(Cl)c([N+](=O)[O-])c2)Nc2ccccc21` (stereo not drawn) gave BH1578 lux ind inactive, FBA Mtb inh -1.0, GDH-TPI inh 2.5, PrPC surface inh -3.6 and 3CLpro inhibitor 3.1.
`Cc1nc(=S)c2ccccc2[nH]1` gave BH1578 lux ind -0.3, FBA Mtb inh -4.7, GDH-TPI inh 30.6*, PrPC surface inh -1.0 and 3CLpro inhibitor -3.8.
For O=C(CNC(=O)c1ccc2c(c1)OCCO2)N/N=C/c1ccco1 the results were BH1578 lux ind -0.5, FBA Mtb inh 1.2, GDH-TPI inh 1.1, PrPC surface inh -8.5 and 3CLpro inhibitor 1.2.
For O=C(NCc1cccnc1)/C(=C\c1ccc(-c2ccc(Br)cc2)o1)S(=O)(=O)c1ccccc1 the results were BH1578 lux ind inactive, FBA Mtb inh -0.6, GDH-TPI inh 32.2*, PrPC surface inh 11.3 and 3CLpro inhibitor -1.1.
`COC(=O)c1ccc(C(=O)Nc2ccc3nc(-c4ccncc4)[nH]c3c2)cc1` gave BH1578 lux ind -1.0, FBA Mtb inh -0.7, GDH-TPI inh 22.3, PrPC surface inh 1.0 and 3CLpro inhibitor -6.5.
For CNc1ccccc1C(=O)OCC(C)=O the results were BH1578 lux ind -0.3, FBA Mtb inh 62.5*, GDH-TPI inh 6.9 and 3CLpro inhibitor 0.9.
Screening O=c1[nH]c(=S)n(Cc2ccco2)c(O)c1C=NCc1cccs1 returned BH1578 lux ind inactive, FBA Mtb inh 3.9, GDH-TPI inh 34.0*, PrPC surface inh 5.2 and 3CLpro inhibitor 1.5.
